Source: the supplement of paper PMC13094657
± gives the standard deviation of the averaged measurements.

How the values were obtained:
MDA-MB-231 [1] = experiment: cell viability relative to vehicle unstimulated control (fraction); higher = more viable cells; conditions: pre-treatment time: 18 h then 24 h IFNg/TNF
MDA-MB-231 [2] = experiment: kynurenine production, fold change vs DMSO IFNg/TNF control; higher = more kynurenine produced (less inhibition); conditions: pre-treatment time: 18 h then 24 h IFNg/TNF
Outline: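 Fold change over cytokine-stimulated vehicle wells on the same plate is the measure used for kynurenine production, averaged across duplicate plates in the first screening round. MDA-MB-231 cells, seeded 24 h beforehand at 7 × 10^4/well in 96-well plates, were pre-treated 18 h with each natural product in 0.1% DMSO and stimulated 24 h at 37°C with IFNγ (1 U/ml) and TNF (6.25 ng/ml). Supernatants were read at 492 nm following trichloroacetic acid and p-dimethylaminobenzaldehyde treatment, against 0–100 μM standards.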
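Throughout, for cell viability relative to vehicle unstimulated control: viability of the cells left after supernatant collection, read with Deep Blue dye added for 4 h, as absorbance at 570 nm minus 600 nm.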

Row | SMILES | cell viability (MDA-MB-231 [1]) | kynurenine production (MDA-MB-231 [2])
1 | O=C1C[C@@H](O[C@@H]2O[C@H](CO)[C@@H](O)[C@H](O)[C@H]2O)CO1 [Kinsenoside] (compound dose: 10 uM) | 0.971 ± 0.18 | 1.01 ± 0.34
2 | CC1=CC[C@@H](C(C)(C)O)CC1 [(-)-α-Terpineol] (compound dose: 10 uM) | 1.07 ± 0.061 | 0.84 ± 0.24
3 | COC(=O)[C@@H]1C[C@@]23C4=C(CC[C@@H]5CN6C[C@@H](C)[C@@H](C[C@@H](OC(C)=O)[C@@]52COC(C)=O)[C@]63O)CC[C@@H]41 [Yuzurimine] (compound dose: 10 uM) | 1.04 ± 0.029 | 0.756 ± 0.07
4 | CC(C)=CCC[C@](C)(O[C@@H]1O[C@H](CO[C@@H]2O[C@H](CO)[C@@H](O)[C@H](O)[C@H]2O)[C@@H](O)[C@H](O)[C@H]1O)[C@H]1CC[C@]2(C)[C@@H]1[C@H](O)C[C@@H]1[C@@]3(C)CC[C@H](O[C@@H]4O[C@H](CO)[C@@H](O)[C@H](O)[C@H]4O[C@@H]4O[C@H](CO)[C@@H](O)[C@H](O)[C@H]4O[C@@H]4OC[C@@H](O)[C@H](O)[C@H]4O)C(C)(C)[C@@H]3CC[C@]12C [Notoginsenoside Fa] (compound dose: 10 uM) | 1.21 ± 0.15 | 1.06 ± 0.13
